PubChem BioAssay AID540363 (National Center for Advancing Translational Sciences (NCATS), 2011)
Results filed as inconclusive are left out. The source made the active and inactive calls. Calls follow the shape of the dose curve; as a rule, active = well fitted cell-killing curve with a large enough effect; inconclusive = small, poorly fitted or top-dose-only effect; inactive = flat fitted curve, though single readings scatter.

Test: PC3M Cytotoxicity Assay for Compounds that Inhibit the Perinuclear Compartment: Chemistry Optimization Followup
Details: PC3M-GFP viability, ATPLite luminescence, 24 h; series mostly up to 46.1 µM
Excerpt: The perinucleolar compartment (PNC) is a non-membrane-bound nuclear subdomain that is associated with but structurally distinct from the nucleolus. The PNC is a heritable trait, in which the number of PNCs per cell in daughter cells often mimics that of their mother cells. The PNC is heterogeneous in shape, is stable through interphase, disassembles during mitosis, and reassembles in early G1. The PNC is concentrated with newly synthesized RNA polymerase III (pol III) RNAs (MRP RNA, RNAse P H1 RNA, hY RNAs[hY1, 2, 5], Alu RNA, and SRP [7SL] RNA) and RNA binding proteins (nucleolin, PTB, CUG-BP, KSRP, Raver1, Raver2, and Rod). […] Extensive in vitro studies have shown that the PNC is unique to tumor cells and preferentially forms in tumor cells derived from solid tissues. Examination of cancer cell lines from various origins and malignant capacities has shown that PNC prevalence correlates with the malignancy of tumors and has the potential to be developed as a pan-cancer prognostic marker. […] Although the PNC is associated with a DNA locus and a handful of components have been identified, much remains to be investigated regarding the structure and function of the PNC and its mechanistic link to cancer. We have previously shown that PNC prevalence reduction is a valid strategy to identify compounds that can be used to study the structure and function of the PNC. It is necessary, however, to create a screening platform that is able to test a large number of compounds in an automated fashion. Here we report the development and robustness of an automated whole-cell phenotypic image-based screening assay that is capable of identifying such compounds. We conducted a followup assay to measure the effect of the lead candidates on cell health by measuring ATP levels (ATPLite). The highly metastatic PC3M-GFP reporter cell line was used in this study. NIH Chemical Genomics Center [NCGC] NIH Molecular Libraries Probe Centers Network [MLPCN] MLPCN Grant: MH082371-01A2 Assay Submitter (PI): Sui Huang, Northwestern University, Feinberg School of Medicine, Cell and Molecular Biology, Chicago, Illinois.
1. Cells at a density of 75-90% confluency in T175 flasks were harvested using 7 ml TrypLE Express cell dissociation reagent. After dissociation (5 minutes room temperature incubation) 10 ml of complete media was added to the TrypLE/cell suspension. The liquid was transferred to a 50 ml Conical tube and cells were pelleted at 1000 RPM for 5 min. Supernatant was removed and cells were resuspended to a final density of 150-200 cells/ul in complete media. 2. Cells were plated in 5 ul volume (2000 cells/well) into 1536 well White solid bottom plates and allowed to recover and adhere at 37 C in a humidified 5% CO2 incubator for 4 hours. 3. After 4 hour incubation, compound libraries (23 nl of […] in columns 5-48) were transferred to the plates in duplicate using a 1536 well pintool. Camptothecin positive control (59 uM final) was added to column 2 and 1:3 dilutions of camptothecin was added to column 3. DMSO negative controls were present in columns 1 and 4. 4. After a 24 hour incubation in the 37 C incubator, all wells were treated with 3 ul of ATPLite reagent using a multidrop combi dispenser (ThermoFisher). Bubbles that formed during dispensing were removed by spinning the plates for 1 minutre at 1500 RPM on a table top centrifuge. 5. Luminescencent signal was detected on a Viewlux CCD based imager (PerkinElmer) with a clear filter and a 30 second integration time. The PC3M cell line stably expressing the PTB-GFP was provided by Sui Huang of Northwestern University. The media and cell culture reagents were purchased from Invitrogen (Carlsbad, CA), ATPLite came from PerkinElmer.
With COCCn1cnc2c(c(-c3ccccc3)c(-c3ccccc3)n2CCc2ccccc2)c1=N the Potency was 15.8 µM (active).
For CN(C)CCCn1cnc2c(c(-c3ccccc3)c(-c3ccccc3)n2Cc2ccccc2)c1=N, the Potency was 25 µM (active).
In the case of COc1ccc(Cn2c(-c3ccccc3)c(-c3ccccc3)c3c(=N)n(CCCCO)cnc32)cc1, the Potency is reported as 12.5 µM (active).
With N=c1c2c(-c3ccccc3)c(-c3ccccc3)n(CCc3ccccc3)c2ncn1[C@H](CO)Cc1ccccc1 the Potency was 19.9 µM (active).
With COc1ccc(Cn2c(-c3ccccc3)c(-c3ccccc3)c3c(=N)n(CC4CCCO4)cnc32)cc1 (stereo not given) the Potency was 19.9 µM (active).
For N=c1c2c(-c3ccccc3)c(-c3ccccc3)n(CCc3ccccc3)c2ncn1CCCO, the Potency was 15.6 µM (active).
With N=c1c2c(-c3ccccc3)c(-c3ccccc3)n(CCc3ccccc3)c2ncn1C1CCC(O)CC1 (stereo not given) the Potency was 17.7 µM (active).
With COc1ccc(Cn2c(NC=N[C@H](C)[C@@H](O)c3ccccc3)c(C#N)c(-c3ccccc3)c2-c2ccccc2)cc1 the Potency was 19.6 µM (active).
With CCOC(CCCn1cnc2c(c(-c3ccccc3)c(-c3ccccc3)n2CCc2ccccc2)c1=N)OCC the Potency was 22.3 µM (active).
For COC(Cn1cnc2c(c(-c3ccccc3)c(-c3ccccc3)n2CCc2ccccc2)c1=N)OC, the Potency was 17.7 µM (active).
In the case of N=c1c2c(-c3ccccc3)c(-c3ccccc3)n(Cc3ccccc3)c2ncn1CC1CCCO1 (stereo not given), the Potency is reported as 19.9 µM (active).
In the case of CN(C(=O)c1cccs1)c1cccnc1, the Potency is reported as “inactive”.
With CN(C)CCn1cnc2c(c(-c3ccccc3)c(-c3ccccc3)n2CCc2ccccc2)c1=N the Potency was 15.8 µM (active).
For N=c1c2c(-c3ccccc3)c(-c3ccccc3)n(CCc3ccccc3)c2ncn1CC1CCCO1 (stereo not given), the Potency was 11.2 µM (active).
In the case of N=c1c2c(-c3ccccc3)c(-c3ccccc3)n(CCc3ccccc3)c2ncn1CCCCCO, the Potency is reported as 17.7 µM (active).
With COCCn1cnc2c(c(-c3ccccc3)c(-c3ccccc3)n2Cc2ccc(OC)cc2)c1=N the Potency was 17.7 µM (active).
In the case of C[C@H]([C@@H](O)c1ccccc1)n1cnc2c(c(-c3ccccc3)c(-c3ccccc3)n2Cc2ccccc2)c1=N, the Potency is reported as 15.8 µM (active).
With CN(C)CCCn1cnc2c(c(-c3ccccc3)c(-c3ccccc3)n2CCc2ccccc2)c1=N the Potency was 22.3 µM (active).
In the case of COc1ccc(Cn2c(-c3ccccc3)c(-c3ccccc3)c3c(=N)n(CCCCCO)cnc32)cc1, the Potency is reported as 15.8 µM (active).
In the case of CN(C)CCn1cnc2c(c(-c3ccccc3)c(-c3ccccc3)n2Cc2ccccc2)c1=N, the Potency is reported as 17.7 µM (active).
